ADAM10 inh – human ADAM10 inhibitors, primary screen, biochemical, QFRET, HTS. 370,000 tested, 0.62% active. inhibition, % at 7 µM. recombinant ADAM10, EDANS/DABCYL FRET peptide cleavage, 3 h;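 active means inhibition above a per-campaign cutoff equal to the mean of compounds falling between control-based bounds plus 3 SD, cut at about 20% in these data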
aDG glyco act – activators of alpha-DG glycosylation, primary screen, uHTS, Pro5-aDG cells, AlphaScreen. alpha-DG glycosylation AlphaScreen (IIH6); 0% Pro5, 100% B10-LARGE cell signal. activation, % at 10 µM. 360,000 tested, 0.22% active;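 active means activation of at least 8% versus controls, or a plate z-score of at least 8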;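 further: Pro5 are CHO cells carrying HIG-tagged alpha-DG that lacks glycosylation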
NR3A LBD binder – binders of NR3A ligand-binding domain, primary screen, biophysical, differential scanning fluorimetry, uHTS. AID 1259313, 2017. Tm shift relative to glycine control, % at 25 µM. NR3A LBD differential scanning fluorimetry, Tm shift; 0% = protein alone, 100% = glycine-bound protein. 340,000 tested, 2.5% active. Glutamate receptor ionotropic, NMDA 3A (GRIN3A) ligand-binding domain;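 active means melting temperature shift of at least 10% of the positive control shift, at one fixed dose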
FAS-TE inh – FAS thioesterase domain inhibitors, primary screen, biochemical, fluorescence intensity, uHTS | Fatty acid synthase (Homo sapiens), P49327 | recombinant FAS-TE, OMFH fluorogenic substrate, fluorescence endpoint | inhibition, % at 15 µM | 360,000 tested, 0.67% active;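 active means compounds whose normalised, plate-corrected inhibition of enzyme fluorescence in the single-dose primary screen is 50% or more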
ADAM17 inh – ADAM17 inhibitors, primary screen, biochemical, QFRET; Disintegrin and metalloproteinase domain-containing protein 17 (Homo sapiens), P78536; recombinant ADAM17, EDANS/DABCYL FRET peptide cleavage; inhibition, % at 6.95 µM; 370,000 tested, 0.83% active; AID 720648, 2013;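 active means inhibition above the mean of compounds lying between control limits plus 3 SD, set per campaign, cut at about 8.5% in these data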
Target sequence (P78536 215-824 limits assumed): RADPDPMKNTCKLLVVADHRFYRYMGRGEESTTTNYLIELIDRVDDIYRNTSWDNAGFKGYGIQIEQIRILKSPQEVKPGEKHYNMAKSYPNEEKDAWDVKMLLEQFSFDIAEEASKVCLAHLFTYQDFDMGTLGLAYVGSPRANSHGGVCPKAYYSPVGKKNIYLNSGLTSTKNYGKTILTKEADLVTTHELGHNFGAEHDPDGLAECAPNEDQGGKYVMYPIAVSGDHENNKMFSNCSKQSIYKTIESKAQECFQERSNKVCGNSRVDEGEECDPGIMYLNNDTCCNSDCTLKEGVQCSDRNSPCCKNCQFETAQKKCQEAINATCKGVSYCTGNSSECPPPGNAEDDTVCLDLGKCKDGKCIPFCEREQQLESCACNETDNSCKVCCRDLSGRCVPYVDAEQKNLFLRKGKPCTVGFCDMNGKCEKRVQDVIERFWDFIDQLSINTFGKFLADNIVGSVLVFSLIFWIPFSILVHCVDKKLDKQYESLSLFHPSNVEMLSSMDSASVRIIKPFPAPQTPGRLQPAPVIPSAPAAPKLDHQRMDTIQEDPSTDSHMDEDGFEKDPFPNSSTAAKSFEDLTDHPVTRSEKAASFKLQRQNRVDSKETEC
Numbers stand for hits; n = inactive; x = not tested or not shown. Most compounds without a hit are left out; they make up all but 4% or so of the library.

SMILES	ADAM10 inh	aDG glyco act	NR3A LBD binder	FAS-TE inh	ADAM17 inh
CN(C)Cc1c(C(=O)N/N=C/c2cccc(OCc3ccccc3)c2)nnn1-c1nonc1N	n	n	n	n	n
COC(=O)c1cc(C(=O)OCC(=O)NC2CCS(=O)(=O)C2)cc([N+](=O)[O-])c1 (configuration not stated)	n	n	n	n	n
N#CC1=C(SCC(=O)NC2CC2)NC(=O)C(C#N)C12CCCCC2 (configuration not stated)	n	n	n	n	n
CCOC(=O)Cn1cc(CN2CCS(=O)(=O)N(Cc3ccc(OC)cc3)C(C(=O)OC)C2)nn1 (configuration not stated)	n	x	x	x	n
O=C(c1ccco1)N1CCN(Cc2nnnn2CCc2ccccc2)CC1	n	n	13	n	n
O=C(O)CC(C(=O)O)C(c1ccccc1)c1ccccc1 (configuration not stated)	n	n	n	n	n
CC(=O)Nc1cccc(C(=O)NCCc2ccco2)c1	n	n	n	n	n
CCN(CC)C(=O)CSc1nnc([C@@H](NC(=O)OC(C)(C)C)C(C)C)o1	n	n	n	n	n
Cc1cc(Cl)ccc1OCCCC(=O)N/N=C/c1cccc([N+](=O)[O-])c1	n	n	19.5	n	n
CCCCCCc1cc2cc(-c3nnc(-c4ccccc4OC)o3)c(=O)oc2cc1O	n	n	24	n	n
O=S(=O)(Nn1c(O)c(C=C2N=c3ccccc3=N2)sc1=S)c1ccccc1	n	n	n	n	n
CC[C@@]12C(=O)N(c3cccc(C)c3)C(=O)N1[C@H](c1ccc(OC)cc1)[C@@H]1C(=O)N(C(C)(C)C)C(=O)[C@@H]12	x	n	n	n	x
O=C(Nc1ccc(-c2cn3ccsc3n2)cc1)C1CC1	n	n	15	n	n
O=C(CSc1nc(-c2ccco2)cc(C(F)(F)F)n1)NC1CCCCCCC1	n	n	n	n	n
CN=C1S/C(=C\c2cn(CC(=O)OC)c3ccccc23)C(=O)N1C	n	n	n	n	n
COc1ccc(-c2c(C#Cc3ccsc3)c3cc(-c4ccc5[nH]ccc5c4)ccc3n2C)cc1	n	n	11	n	n
COC(=O)C1=C(C(=O)OC)[C@@H]2N(C)c3ccccc3[C@@]23C[C@@H](CO)N(C(=O)NCCBr)C3=N1	n	n	n	52	n
O=C(COC(=O)c1c(Cl)cccc1Cl)Nc1ccccc1Br	n	n	14.8	n	n
CCc1cccc2c(C(=O)CN3C(=O)NC4(CCCCC4)C3=O)c[nH]c12	n	n	n	n	n
Oc1ccc(Nc2nc(-c3ccccc3)nc3ccccc23)cc1	x	n	41.7	n	x
CCc1ccc(S(=O)(=O)/N=C2\C=C(Nc3ccc(C(=O)O)cc3)C(=O)c3ccccc32)cc1	n	n	n	n	n
COC(=O)c1sc(NC(=O)c2cc(-c3ccccc3)nc3ccccc23)c(C#N)c1C	n	n	21	n	n
CCOc1ccc2nc(NC(=O)c3ccc(OCC4CCCO4)cc3)sc2c1 (configuration not stated)	n	n	19.7	n	n
O=C(CNC(=O)c1ccco1)OCC(=O)c1ccc2c(c1)CCCC2	n	n	n	n	n
COc1ccccc1-c1noc(CCC(=O)Nc2cccc(C)c2)n1	n	n	14	n	n
SMILES	ADAM10 inh	aDG glyco act	NR3A LBD binder	FAS-TE inh	ADAM17 inh
Nc1cc(-c2ccc(Br)cc2)nc2cc(-c3ccccc3)nn12	n	n	34.0	n	n
COc1ccccc1NC(=S)NCCC(c1ccccc1)c1ccccc1	n	n	n	n	n
Fc1ccc(C2=NN(c3ccccc3)C(c3ccco3)C2)cc1 (configuration not stated)	n	n	n	n	n
Oc1ccccc1C1NN=C(c2ccccc2)S1 (configuration not stated)	n	n	19	n	n
CC(C)CC(=O)NC(NC(=S)Nc1ccccc1)C(Cl)(Cl)Cl (configuration not stated)	n	n	n	n	n
CCCn1c2ccccc2c2cn[nH]c(=O)c21	n	n	n	n	n
COc1ccc(/C=C2\SC(=S)N(CCC(=O)Nc3cccc(O)c3)C2=O)cc1	n	n	35	n	n
CC(C)(C)C(=O)/C(=C/c1ccc(Cl)cc1)n1cncn1	n	n	n	n	n
CSc1ccc(/C=C/C(=O)c2ccc(O)cc2)cc1	n	n	10.9	n	n
CC(C)(C)C1CCC2(CC1)C(C#N)=C(SCC(=O)NC1CCCCC1)NC(=O)C2C#N (configuration not stated)	n	n	12	n	n
Cn1c(SCC(=O)Nc2cc(Cl)cc(Cl)c2)nnc1-c1ccc2nonc2c1	n	n	45.4	n	n
CN1CCN(CC(=O)Nc2nc(-c3ccccc3)cs2)CC1	n	n	13	n	n
Cc1ccccc1NC(=O)CSc1nc(O)cc(=O)n1C	n	n	12.5	n	n
Cc1cc(=O)[nH]c(N2CCN(C(=O)c3ccco3)CC2)n1	n	n	n	n	n
COc1ccc(C)c2sc(NC(=O)CCS(=O)(=O)c3ccccc3)nc12	n	n	n	n	n
CC(C)(C)OC(=O)N1CCC[C@H]1c1nnc(SCC(=O)Nc2ccc(Br)cc2)o1	n	n	29.2	n	n
CCOc1ccc2nc(SCC(=O)Nc3ccc4c(c3)OCO4)sc2c1	n	n	19.1	n	n
COc1ccc(COC(=O)C2=C(C)NC(=O)NC2c2ccccc2OC(C)C)cc1 (configuration not stated)	n	n	n	n	n
COC(=O)c1ccc2[nH]c3cccc(/C(=C/c4ccccc4)c4ccccc4)c3c2c1	n	n	24.0	n	n
CC(=O)c1cc(-c2ccc(F)cc2)n(CCC(=O)Nc2cccnc2)c1C	n	n	n	n	n
COc1cc(C(=O)NC(=S)Nc2ccc3c(c2)OCO3)cc(OC)c1OC	n	n	n	n	n
COc1ccc(C(=O)/C=C/c2cn(CN3CCN(C)CC3)c3ccccc23)cc1	x	n	35.6	n	x
Cc1cccc(NC(=S)NNc2cccc(Cl)c2)c1	n	n	n	n	n
Oc1cccc2c(NC(=S)Nc3ccc(SC(F)F)cc3)cccc12	n	n	25	n	n
CCOc1ccc(NS(=O)(=O)c2ccc(NS(=O)(=O)c3ccc(SC)cc3)cc2)cc1	n	n	28	n	n
SMILES	ADAM10 inh	aDG glyco act	NR3A LBD binder	FAS-TE inh	ADAM17 inh
Cc1cc(O)c(C(C)C)cc1C1(c2cc(C(C)C)c(O)cc2C)OC(=O)c2ccccc21	n	n	11.4	n	n
COc1ccc(C2CC(c3cccc(C(F)(F)F)c3)=NN2c2ccc(S(N)(=O)=O)cc2)cc1 (configuration not stated)	n	n	28.4	n	n
N#Cc1ccccc1NC(=O)CN(Cc1ccccc1)Cc1ccccc1	n	n	16.2	n	n
Cc1cccc(C(=O)OCC(=O)c2c(C)[nH]c3ccccc23)c1O	n	n	29.3	n	n
Cc1nc2ncnn2c(N2CCN(C(c3ccccc3)c3ccccc3)CC2)c1C	n	n	n	n	n
COc1ccc(CN2CCCCCC2)cc1Br	n	n	n	n	n
Cc1cccc(-n2c(=O)[nH]c3c(C(N)=O)nc(CC(C)C)nc32)c1	n	n	n	n	n
O=[N+]([O-])c1cc([N+](=O)[O-])c(Oc2cccc3ccccc23)cc1NN1CCCCC1	n	n	n	n	n
O=C(Nc1ccc(F)c(Cl)c1)c1nsc(Cl)c1Cl	n	n	15	n	n
COc1ccc(/C=C2/C(=O)C(C)(C(C)C)CCC2C)cc1 (configuration not stated)	n	n	10	n	n

From PubChem
